28 compounds from PubChem BioAssay (Tox21) can be followed below.

Structures are written as SMILES. Calls of active or inactive are those of the source. Unless noted, the call rests on the fitted dose curve; in most records, active means well fitted curve in the direction sought with a large enough effect in the repeat runs; inconclusive means weak or mixed curves; inactive means no such curve, though single readings can be large; an effect the other way counts as inactive or inconclusive.

A short description of experiment [1]: qHTS assay to identify small molecule antagonists of the thyroid receptor (TR) signaling pathway - cell viability counter screen (AID 743064). Further: nearly all actives have a fitted effect of over 50% in size. Further: potency means the concentration at half of the fitted maximal effect. In a few lines: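 Viability of T3-stimulated (1 nM final) GH3.TRE-Luc cells is measured by CellTiter-Fluor fluorescence after 23.5 h compound exposure at 37 °C plus 30 min reagent incubation.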
Background: In qHTS, concentration-response curves come from the screen itself.

Experiment [2] can be described thus: qHTS assay to identify small molecule antagonists of the thyroid receptor (TR) signaling pathway (AID 743065). Further: nearly all actives have a fitted effect of over 55% in size. Further: potency means the concentration at half of the fitted maximal effect. The essentials:
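GH3.TRE-Luc rat pituitary cells (two TREs driving luciferase) were dosed with compound, then stimulated with 1 nM T3 (final) for 23.5 h at 37 C. ONE-Glo luminescence was the read-out, with CellTiter-Fluor fluorescence as the cytotoxicity counter-screen.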

Experiment [3] deals with thyroid hormone receptor (rat, GH3 cells). In words: qHTS assay to identify small molecule agonists of the thyroid receptor (TR) signaling pathway (AID 743066; calls by dose curve).
The nature of experiment [4]: qHTS assay to identify small molecule antagonists of the estrogen receptor alpha (ER-alpha) signaling pathway - cell viability counter screen (AID 743074; calls by dose curve;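 further: HEK293 cells carrying ER-alpha-UAS-bla reporter stimulated with 17beta-estradiol; nearly all actives have a fitted effect of over 45% in size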).
For experiment [5], the target named is Estrogen receptor (Homo sapiens) (UniProt P03372). Kind of experiment: qHTS assay to identify small molecule agonists of the estrogen receptor alpha (ER-alpha) signaling pathway (AID 743075; calls by dose curve).
Experiment [6] shares this target. Kind of experiment: qHTS assay to identify small molecule agonists of the estrogen receptor alpha (ER-alpha) signaling pathway using the BG1 cell line (AID 743079). Further: nearly all actives have a fitted effect of over 20% in size. The note with it: BG1Luc4E2 cells, ERE-luciferase agonist, 22 h; activation: at 70.3 µM (top of the series).
The nature of experiment [7]: qHTS assay to identify small molecule antagonists of the estrogen receptor alpha (ER-alpha) signaling pathway using the BG1 cell line (AID 743080; calls by dose curve;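 further: BG1 cells stimulated with 17beta-estradiol alongside compound; nearly all actives have a fitted effect of over 25% in size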; further: potency means the concentration at half of the fitted maximal effect). In a few lines: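 After 5 days in phenol-red-free 10% charcoal-stripped FBS medium, BG1-Luc-4E2 cells were seeded, left 24 h at 37 C, co-treated with compounds and 17beta-estradiol for 21.5 h, then assayed for viability and luciferase.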

A short description of experiment [8]: qHTS assay to identify small molecule antagonists of the estrogen receptor alpha (ER-alpha) signaling pathway using the BG1 cell line - cell viability counter screen (AID 743081).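 Further: compound given together with 17beta-estradiol as the ER stimulus; nearly all actives have a fitted effect of over 45% in size.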 Further: potency means the concentration at half of the fitted maximal effect.
Experiment [9] addresses Aromatase (Homo sapiens) (UniProt P11511). In words: qHTS assay to identify aromatase inhibitors (AID 743083). Further: nearly all actives have a fitted effect of over 55% in size. Further: potency means the concentration at half of the fitted maximal effect.
The target of experiment [10] is Estrogen receptor (Homo sapiens) (UniProt P03372). In words: qHTS assay to identify small molecule antagonists of the estrogen receptor alpha (ER-alpha) signaling pathway (AID 743069; active means well fitted curve in the direction sought with a large enough effect in the signal ratio in the repeat runs, not every such curve was filed as active; inconclusive means weak or mixed curves, or effect the other way; inactive means no such curve, though single readings can be large or run the other way; the % refers to the signal ratio; further: potency means the concentration at half of the fitted maximal effect). The essentials: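 HEK293 ER-alpha-UAS-bla GripTite cells, held overnight in 2% charcoal-stripped FBS, 5,000 cells/well, preincubated 4 h, then compound plus 17beta-estradiol for 18 h at 37C. Beta-lactamase read by LiveBLAzer B/G FRET substrate, 2 h at room temperature.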

Aromatase (Homo sapiens), sequence (P11511 whole entry, looked up): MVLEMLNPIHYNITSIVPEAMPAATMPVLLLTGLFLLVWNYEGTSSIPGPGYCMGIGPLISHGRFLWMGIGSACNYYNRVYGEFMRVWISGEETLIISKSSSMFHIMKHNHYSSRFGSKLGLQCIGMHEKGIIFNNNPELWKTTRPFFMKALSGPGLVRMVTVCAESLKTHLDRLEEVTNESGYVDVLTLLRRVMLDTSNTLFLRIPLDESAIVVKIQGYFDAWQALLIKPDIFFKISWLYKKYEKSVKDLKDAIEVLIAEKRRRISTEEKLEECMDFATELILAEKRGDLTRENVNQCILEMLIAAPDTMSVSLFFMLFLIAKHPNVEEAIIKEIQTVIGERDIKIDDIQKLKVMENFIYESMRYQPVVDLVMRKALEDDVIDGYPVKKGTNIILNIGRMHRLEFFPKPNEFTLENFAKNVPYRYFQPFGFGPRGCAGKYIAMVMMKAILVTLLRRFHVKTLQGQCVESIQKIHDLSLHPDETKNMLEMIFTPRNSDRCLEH
Estrogen receptor (Homo sapiens), sequence (P03372 whole entry, looked up): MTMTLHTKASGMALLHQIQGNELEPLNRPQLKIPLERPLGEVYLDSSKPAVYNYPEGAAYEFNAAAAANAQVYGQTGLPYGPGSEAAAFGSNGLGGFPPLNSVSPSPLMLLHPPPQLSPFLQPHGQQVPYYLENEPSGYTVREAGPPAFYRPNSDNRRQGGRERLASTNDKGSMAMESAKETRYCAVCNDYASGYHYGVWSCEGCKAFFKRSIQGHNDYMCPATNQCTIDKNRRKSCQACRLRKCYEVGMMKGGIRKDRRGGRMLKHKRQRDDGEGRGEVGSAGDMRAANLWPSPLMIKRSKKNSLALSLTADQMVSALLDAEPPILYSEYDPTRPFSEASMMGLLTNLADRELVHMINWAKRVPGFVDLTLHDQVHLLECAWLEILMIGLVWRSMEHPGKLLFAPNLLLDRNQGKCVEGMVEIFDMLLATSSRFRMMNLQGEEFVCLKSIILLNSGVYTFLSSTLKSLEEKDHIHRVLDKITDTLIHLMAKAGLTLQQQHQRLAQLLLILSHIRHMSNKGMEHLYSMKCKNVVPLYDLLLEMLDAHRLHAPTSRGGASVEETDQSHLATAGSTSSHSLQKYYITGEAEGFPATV

With `CC1(C)[C@H](C(=O)O)N2C(=O)C[C@H]2S1(=O)=O`, the Potency result in experiment [1], in experiment [2], in experiment [4], in experiment [5], in experiment [6] and in [7] was “inactive” throughout. In addition, the Potency entry in experiment [8] and in experiment [9] was “inactive” in each case. Further, the compound was classed as inactive in experiment [3].

In the case of `c1csc(SSc2cccs2)c1`, the Potency entry in experiment [1], in [2], in experiment [4], in experiment [8] and in experiment [9] was “inactive” each time. Besides, the call in experiment [3] was inactive.

With `NC1[C@H]2CN(c3nc4c(cc3F)c(=O)c(C(=O)O)cn4-c3ccc(F)cc3F)C[C@@H]12` (stereo not given in full), the Potency in experiment [1] is 26.6 µM (active); in [2], 9.44 µM (active); in experiment [7], 13.3 µM (active); in experiment [9], 0.473 µM (active). Moreover, the compound was called inactive in experiment [3]. For the same compound, the Potency result in experiment [4] and in [8] was “inactive” each time.

For `CC(C)C=O`, the Potency entry in [1], in experiment [2], in experiment [4], in experiment [8] and in experiment [9] was “inactive” in each case. Also, the compound was called inactive in experiment [3].

For the compound `CCC1(CO)COCOC1`, the Potency entry in experiment [1], in experiment [2], in experiment [10], in experiment [5], in experiment [6] and in experiment [7] was “inactive” throughout. Moreover, the Potency entry in experiment [8] and in experiment [9] was “inactive” in each case. The result in experiment [3] was inactive.

With `COc1cc(N)c(Cl)cc1C(=O)NC1CCN(CCCOc2ccc(F)cc2)CC1OC` (stereo not given), the Potency in [1] and in experiment [2] was 11.4 µM (active) in each case. The compound was called inactive in experiment [3]. The Potency entry in experiment [10], in experiment [4], in [5], in experiment [7] and in experiment [9] was “inactive” throughout.

`CCCCCCCCCCC(=O)O`: the Potency result in experiment [1], in experiment [2], in [4], in experiment [5], in [6] and in experiment [7] was “inactive” in each case. The Potency entry in experiment [8] and in experiment [9] was “inactive” each time. Moreover, the compound was classed as inactive in experiment [3].

`N#[N+]c1ccc2c(S(=O)(=O)[O-])cccc2c1O`: the Potency result in experiment [1], in experiment [2], in [4], in experiment [5], in [7] and in experiment [8] was “inactive” each time. For the same compound, in [9], the Potency result was “inactive”. Further, the compound was classed as inactive in experiment [3].

With `C=C1C[C@@]23CC[C@H]4[C@@](C)(CCC[C@@]4(C)C(=O)O[C@@H]4O[C@H](CO)[C@@H](O)[C@H](O)[C@H]4O)[C@@H]2CC[C@]1(O[C@@H]1O[C@H](CO)[C@@H](O)[C@H](O[C@@H]2O[C@H](CO)[C@@H](O)[C@H](O)[C@H]2O)[C@H]1O[C@@H]1O[C@H](CO)[C@@H](O)[C@H](O)[C@H]1O)C3`, the Potency entry in experiment [1], in experiment [2], in experiment [10], in experiment [4], in experiment [5] and in [6] was “inactive” in each case. Further, the Potency entry in experiment [7] and in [9] was “inactive” each time. For the same compound, the compound was called inactive in experiment [3].

For the compound `O=C1NCCN1CCO`, the Potency entry in [1], in experiment [2], in experiment [4], in [8] and in [9] was “inactive” each time. The result in experiment [3] was inactive.

In the case of `Oc1cc2c(cc1O)[C@H]1c3ccc(O)c(O)c3OC[C@@]1(O)C2`, the Potency in experiment [1] was 61.9 µM (active); in [2], 49.2 µM (active); in experiment [8] it was 49.2 µM (active); in experiment [9] it was 24.6 µM (active). Besides, the compound was called inactive in experiment [3]. In addition, the Potency result in experiment [10], in [4] and in experiment [5] was “inactive” in each case.

With `CCC1NC(=O)c2cc(S(N)(=O)=O)c(Cl)cc2N1` (stereo not given), the Potency result in experiment [1], in [2], in experiment [8] and in [9] was “inactive” each time. In [3], the result was inactive.

As to `CCCCCC[C@@H](O)C/C=C\CCCCCCCC(=O)OCC(O)CO` (stereo not given in full), the Potency entry in experiment [1], in experiment [2], in experiment [4], in [5], in [6] and in [7] was “inactive” in each case. For the same compound, the Potency result in [8] and in [9] was “inactive” each time. Besides, the result in experiment [3] was inactive.

Regarding `CC(=O)c1ccc([N+](=O)[O-])cc1`, the Potency entry in experiment [1], in experiment [2], in [4], in [8] and in [9] was “inactive” throughout. Also, the compound was called inactive in [3].

With `CC1=Nc2ccc3ccccc3c2C1(C)C`, the Potency result in [1], in experiment [2], in [4], in [5], in experiment [7] and in [8] was “inactive” each time. Also, the Potency entry in experiment [9] is “inactive”. In experiment [3], the call was inactive.

For the compound `CCCCCCCC/C=C\CCCCCCCCO`, the Potency entry in experiment [1], in [2], in experiment [8] and in experiment [9] was “inactive” in each case. In addition, the outcome in [3] was inactive.

For the compound `CCCCCCCCCI`, the Potency result in experiment [1], in experiment [2], in experiment [10], in [4], in experiment [7] and in experiment [8] was “inactive” in each case. Further, in experiment [9], the Potency entry was “inactive”. Also, the call in [3] was inactive.

In the case of `Cc1cccc(N(C)C(=S)Oc2ccc3c(c2)CCC3)c1`, the Potency entry in experiment [1], in experiment [2], in experiment [4], in experiment [5], in experiment [6] and in experiment [9] was “inactive” throughout. For the same compound, the compound was classed as inactive in experiment [3].

In the case of `C[C@]1(Cn2ccnn2)[C@H](C(=O)O)N2C(=O)C[C@H]2S1(=O)=O`, the Potency result in experiment [1], in experiment [2], in experiment [4], in experiment [6], in experiment [7] and in experiment [9] was “inactive” throughout. In experiment [3], the result was inactive. Besides, in [10], the Potency is 2.39 µM [inconclusive] (active).

Turning to `CC(C)c1nc(CN(C)C(=O)N[C@H](C(=O)N[C@@H](Cc2ccccc2)C[C@H](O)[C@H](Cc2ccccc2)NC(=O)OCc2cncs2)C(C)C)cs1`, the Potency was 15 µM (active) in experiment [1] and 10.6 µM (active) in experiment [2]. The compound was called inactive in experiment [3]. Further, the Potency entry in experiment [4], in [5], in experiment [6], in experiment [7] and in experiment [9] was “inactive” in each case.

As for `CCCCCCC(C)(C)C(=O)O`, the Potency result in [1], in [2], in [10], in experiment [5], in experiment [6] and in experiment [7] was “inactive” throughout. Besides, the Potency entry in experiment [8] and in [9] was “inactive” in each case. In addition, the compound was classed as inactive in experiment [3].

Regarding `CCCCCCNC(=O)n1cc(F)c(=O)[nH]c1=O`, the Potency in experiment [1] is 10.6 µM (active); in experiment [2], 2.66 µM (active). In experiment [3], the outcome was inactive. Besides, the Potency result in experiment [4], in experiment [8] and in experiment [9] was “inactive” throughout.

As for `CC/C=C1/OC(=O)c2ccccc21`, the Potency result in [1], in experiment [2], in experiment [4], in [8] and in experiment [9] was “inactive” in each case. In addition, the compound was called inactive in experiment [3].

For the compound `c1ccc2c(c1)CCc1ccccc1N2`, the Potency entry in [1], in experiment [2], in experiment [8] and in experiment [9] was “inactive” throughout. The compound was classed as inactive in experiment [3].

For the compound `O=C(Nc1cccc2c(=O)cc(-c3nn[nH]n3)oc12)c1ccc(OCCCCc2ccccc2)cc1`, the Potency entry in [1], in experiment [2], in [4], in experiment [8] and in experiment [9] was “inactive” each time. The outcome in [3] was inactive.

Take `CC1CC(OC(=O)C(O)c2ccccc2)CC(C)(C)N1C` (stereo not given): the Potency result in [1], in [2], in experiment [4], in experiment [8] and in [9] was “inactive” each time. For the same compound, the result in experiment [3] was inactive.

As to `CCOC(=O)c1ccc(OCCN2C[C@H](O)[C@@H](O)[C@H](O)[C@H]2CO)cc1`, the Potency result in [1], in [2], in [10], in experiment [5], in [6] and in experiment [7] was “inactive” in each case. In addition, the Potency result in experiment [8] and in [9] was “inactive” throughout. The compound was classed as inactive in experiment [3].

With `C=C(C)C(=O)OCCOCCOC(=O)C(=C)C`, the Potency entry in experiment [1], in experiment [2], in experiment [4], in [5], in experiment [6] and in experiment [7] was “inactive” throughout. The Potency result in experiment [8] and in experiment [9] was “inactive” throughout. The compound was called inactive in experiment [3].
